Measured values reported in PubChem BioAssay AID1159580 (chemical genetic matrix, 2015).
Among all 5,500 compounds or so, about 2,000 (36%) were called active. Not shown: some 18% with an inconclusive outcome. No stated cut-off is given here; in the data, active means normalized growth mostly below about 0.91 (no sharp cut-off); inconclusive means no clear call, values can overlap the other calls; inactive means mostly above about 0.92. The list shows a part of the results.

Assay: chemical genetic growth profiling, strain panel (AID 1159580);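 further: tested at 20 µM; growth read once vehicle control cultures reached saturation at 30 °C; 1 = growth at the plate median or of vehicle wells; lower values mean less growth of the strain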
Details: S. cerevisiae deletion strains, growth OD
[1] = locus YAL013W, strain DEP1, active compounds read low
[2] = locus YJR075W, strain HOC1, active compounds read low
[3] = locus YMR263W, strain SAP30, active compounds read low
[4] = locus YNL153C, strain GIM3, active compounds read low
[5] = locus YNL322C, strain KRE1, active compounds read low
[6] = locus YPL055C, strain LGE1, active compounds read low
[7] = locus YAL040C, strain CLN3, active compounds read low
[8] = locus YCL061C, strain MRC1 (second series), active compounds read low
[9] = locus YDR363W, strain ESC2, active compounds read low
[10] = locus YER002W, strain NOP16, active compounds read low
[11] = locus YNL175C, strain NOP13, active compounds read low
[12] = locus YNL197C, strain WHI3, active compounds read low
[13] = locus YNL224C, strain SQS1, active compounds read low
[14] = locus YOR083W, strain WHI5 (second series), active compounds read low
[15] = locus YGR229C, strain SMI1, active compounds read low

Measured: normalized growth

NC(N)=NC(N)=Nc1cc(Cl)cc(Cl)c1
inactive: [1] 1 | locus YBR229C, strain ROT2, active compounds read low 1.01 | locus YDL101C, strain DUN1, active compounds read low 1 | locus YDL134C, strain PPH21, active compounds read low 1.01 | locus YDR150W, strain NUM1, active compounds read low 0.919 | locus YEL061C, strain CIN8, active compounds read low 1.02 | locus YGR078C, strain PAC10, active compounds read low 1 | locus YHR030C, strain SLT2, active compounds read low 0.98 | locus YHR087W, strain rtc3, active compounds read low 1.01 | locus YJL187C, strain SWE1, active compounds read low 1.01 | locus YJR043C, strain POL32, active compounds read low 0.999 | [2] 0.972 | locus YLR039C, strain RIC1, active compounds read low 0.975 | locus YLR058C, strain SHM2 (second series), active compounds read low 0.999 | locus YLR085C, strain ARP6, active compounds read low 1.03 | locus YLR262C, strain YPT6, active compounds read low 1 | locus YML094W, strain GIM5, active compounds read low 1.03 | locus YMR219W, strain ESC1, active compounds read low 0.99 | [3] 0.987 | locus YMR307W, strain GAS1, active compounds read low 0.889 | [4] 0.983 | locus YNL298W, strain CLA4 (second series), active compounds read low 1.03 | [5] 0.999 | locus YNR030W, strain Alg12, active compounds read low 1.02 | locus YOL006C, strain TOP1, active compounds read low 1.06 | [6] 0.884 | locus YPL241C, strain CIN2, active compounds read low 1.01 | locus YPR135W, strain CTF4, active compounds read low 1.15

NC(N)=NC(N)=Nc1cccc(Cl)c1
inactive: [1] 1.01 | [7] 1 | [8] 1.01 | [9] 0.999 | [10] 0.993 | [2] 1 | [3] 0.999 | locus YNL128W, strain TEP1, active compounds read low 1.03 | [4] 1 | [11] 1.01 | [12] 1.04 | [13] 1.01 | [5] 0.995 | [14] 1.05 | [6] 1

COC(=O)C(N)Cc1ccc(Cl)cc1 (centres undefined)
inactive: [7] 0.998 | [8] 0.993 | [9] 0.976 | [10] 0.988 | [15] 0.99 | [4] 1.01 | [11] 0.965 | [12] 0.965 | [13] 0.984 | [14] 0.91

CC(=O)NC(CS)C(=O)O (centres undefined)
inactive: [7] 0.975 | [8] 0.993 | [9] 1.03 | [10] 0.994 | [15] 1.02 | [3] 0.988 | [4] 0.979 | [11] 0.974 | [12] 0.988 | [13] 0.983 | [14] 0.996
